The values that follow come from PubChem BioAssay (NCATS).

Unmarked numbers belong to inactive results. Results filed as inconclusive are left out. Activity calls are given as the source filed them. Unless noted, calls follow the shape of the dose curve; as a rule, active = well fitted curve in the direction sought with a large enough effect; inconclusive = small, poorly fitted or top-dose-only effect, or another doubt; inactive = no such curve, though single readings can be large; an effect the other way counts as inactive or inconclusive.

Test [1] has as its target Cytochrome P450 1A2 (Homo sapiens) (UniProt P05177). Nature of the test: p450-cyp1a2 (AID 410; calls by dose curve; also: potency is read from the fitted curve at half-maximal effect;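 as to activity change, negative = inhibition: -100% = full effect of reference inhibitor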). An outline of the steps:
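O-Demethylation of luciferin 6' methyl ether by human CYP1A2 is monitored as luciferase luminescence. Substrate sits at Km (100uM); enzyme is 20nM. Values are scaled to 57 uM furafylline as maximal inhibition.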

The nature of test [2]: NFAT Signaling Pathway (AID 444; active = well fitted curve in either direction with a large enough effect, not every such curve was filed as active;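 also: carbachol stimulus at about its EC50 of 1 µM final; % is scaled to controls: 0 for no effect and ±100 for the full control effect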). The following applies: Jurkat NFAT-bla M1, carbachol, beta-lactamase ratio, 5 h; at 17.2 µM (top of the series) unless noted. The method in brief: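 Read-out: CCF4 FRET ratio (460 nm/530 nm) after 1 h RT dye loading, used for %activity and AC50 from titration series. Cells: Jurkat NFAT-β-lactamase/M1 line, treated with compound plus 1 uM carbachol for 5 h, 37 °C.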

Test [3] in a line: Stat Signaling Pathway (AID 446; active = well fitted curve in either direction with a large enough effect, not every such curve was filed as active;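 also: ME-180 cervical cancer cells given 40 pM IL-6 alongside compound; SIE-controlled beta-lactamase reporter measured as 460/530 nm FRET emission ratio; % is scaled to controls: 0 for no effect and ±100 for the full control effect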). The following applies: ME-180 SIE beta-lactamase reporter, IL-6 stimulated, 5 h. An outline of the steps:
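FRET read-out (405 nm excitation, 460/530 nm emission) of a beta-lactamase reporter under a STAT-inducible element in ME-180 cervical carcinoma cells. Cells with compound receive 40 pM IL-6 for 5 h. Values are normalised to AC90 stimulation and AC90 JAK-inhibitor controls.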

Test [4] addresses Mitogen-activated protein kinase 10 (Mus musculus) (UniProt Q61831). Nature of the test: JNK3 AlphaScreen Assay (AID 530; active = well fitted curve in either direction with a large enough effect, not every such curve was filed as active;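 also: kinase came from lysate of stimulated human HepG2 cells; signal reports phosphorylation of biotinylated GST-cJun 1-79 at Ser73 with 10 µM ATP; % is scaled to controls: 0 for no effect and ±100 for the full control effect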). The method in brief:
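qHTS titrations with 15 min compound pre-incubation before adding ATP (10 uM final). Read-out: AlphaScreen of Ser73-phosphorylated biotin-GST-cJun using HepG2 lysate JNK3 activated by IL-1β and TNFα.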

In test [5] the target is 3',5'-cyclic-AMP phosphodiesterase 4B (Homo sapiens) (UniProt Q07343). Nature of the test: qHTS Assay for Inhibitors of PDE-IV (AID 607; active = well fitted activation curve with a large enough effect in the main read-out, with a control signal flat, not every such curve was filed as active; also: % of control where 0% means no effect). An outline of the steps:
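Cell-based read-out of cAMP via a modified cyclic nucleotide-gated channel and membrane potential dye (535/590 nm) in HEK293 cells expressing PDE4 endogenously. Compounds tested up to 22.9 uM final; 100 uM RO 20-1724 reference.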

Test [6] has as its target Guanine nucleotide-binding protein G(i) subunit alpha-1 (Homo sapiens) (UniProt P63096). As to the kind of experiment: qHTS Assay for Inhibitors of RGS12 GoLoco Motif Activity (Green Fluorophore) (AID 879).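 Also: 0% = labeled peptide with Gαi1 and full inhibition = labeled peptide alone without protein; negative values mean loss of peptide binding seen as reduced polarization.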 The method in brief:
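A drop in FITC polarization marked displacement of the FITC-tagged RGS12 GoLoco peptide (10 nM) from Gαi1 (50 nM). Compounds were incubated 10 min at room temperature in Tris pH 7.5 buffer containing 150 mM NaCl, 0.1 mM GDP and 0.05% NP40; unlabeled peptide titration served as control.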

Test [7] deals with Cytochrome P450 2C9 (Homo sapiens) (UniProt P11712). As to the kind of experiment: qHTS Assay for Inhibitors and Substrates of Cytochrome P450 2C9 (AID 883). Also: potency is read from the fitted curve at half-maximal effect; nearly all actives have a fitted effect of over 60% in size. An outline of the steps: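 Inhibition of CYP2C9 is scored as loss of luminescence, with 57uM sulphaphenazole defining 100% inhibition. Substrate Luciferin-H is used at 100uM, equal to its KM; enzyme at 10nM in 25mM KPO4, 60 min at 37C with NADPH regeneration.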
Cytochrome P450 2C9 (Homo sapiens), sequence (P11712 whole entry, looked up): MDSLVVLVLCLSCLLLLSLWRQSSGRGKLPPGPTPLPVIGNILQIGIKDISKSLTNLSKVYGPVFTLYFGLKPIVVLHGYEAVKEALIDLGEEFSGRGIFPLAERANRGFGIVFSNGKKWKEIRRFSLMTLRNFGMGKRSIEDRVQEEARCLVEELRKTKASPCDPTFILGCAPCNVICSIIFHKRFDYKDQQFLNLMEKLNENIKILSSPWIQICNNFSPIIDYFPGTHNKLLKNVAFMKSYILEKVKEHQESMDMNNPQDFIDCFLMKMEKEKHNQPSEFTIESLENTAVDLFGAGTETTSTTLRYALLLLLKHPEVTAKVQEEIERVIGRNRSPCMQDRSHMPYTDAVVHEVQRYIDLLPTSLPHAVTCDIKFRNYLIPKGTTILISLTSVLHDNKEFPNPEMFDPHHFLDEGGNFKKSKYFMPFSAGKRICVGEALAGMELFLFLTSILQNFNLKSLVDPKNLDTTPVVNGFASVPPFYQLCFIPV

The target in test [8] is Cytochrome P450 3A4 (Homo sapiens) (UniProt P08684). As to the kind of experiment: qHTS Assay for Activators of Cytochrome P450 3A4 (AID 885). Also: nearly all actives have a fitted effect of over 65% in size. An outline of the steps: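 Luminescent readout of luciferin formed from 25 uM Luciferin-PPXE (KM level) by 20 nM CYP3A4 in 200 mM KPO4, with 60 min NADPH-driven reaction at room temperature after 10 min compound exposure. Ketoconazole (57 uM) defined 100% inhibition.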
Cytochrome P450 3A4 (Homo sapiens), sequence (P08684 whole entry, looked up): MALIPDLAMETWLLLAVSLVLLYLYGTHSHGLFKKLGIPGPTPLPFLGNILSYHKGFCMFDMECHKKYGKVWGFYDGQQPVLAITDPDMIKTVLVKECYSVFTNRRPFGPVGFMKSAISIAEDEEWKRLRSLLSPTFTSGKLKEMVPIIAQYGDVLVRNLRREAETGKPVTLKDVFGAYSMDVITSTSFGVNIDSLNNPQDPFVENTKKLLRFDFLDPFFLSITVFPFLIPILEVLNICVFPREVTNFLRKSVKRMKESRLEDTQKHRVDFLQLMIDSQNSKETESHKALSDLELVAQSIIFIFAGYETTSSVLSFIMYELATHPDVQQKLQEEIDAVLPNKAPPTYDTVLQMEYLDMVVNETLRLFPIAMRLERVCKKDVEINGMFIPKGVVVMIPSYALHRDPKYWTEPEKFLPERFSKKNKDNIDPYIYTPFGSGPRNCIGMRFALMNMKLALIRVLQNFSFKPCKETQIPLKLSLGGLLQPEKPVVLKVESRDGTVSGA
A general note: qHTS replaces the single test concentration by a dilution series.

The nature of test [9]: qHTS Assay for Identification of Small Molecule Antagonists for NFkB Signaling Pathway (AID 895; active = well fitted inhibition curve with a large enough effect in the signal ratio, with a control signal flat, not every such curve was filed as active; the % refers to the signal ratio; also: % is scaled to controls: 0 for no effect and ±100 for the full control effect). An outline of the steps:
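Beta-lactamase reporter read-out (460 and 530 nm emission ratio, 405 nm excitation, 2 hrs substrate loading RT) after 5 hr stimulation with 10 pM TNF alpha in compound-treated NFkB-bla ME-180 cells in low-serum medium.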

In test [10] the target is Pyruvate kinase (Leishmania mexicana) (UniProt Q27686). As to the kind of experiment: qHTS Validation Assay for Inhibitors of Leishmania Mexicana Pyruvate Kinase (AID 945).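 Also: 0% = DMSO only neutral control wells.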 An outline of the steps: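 Eight-point qHTS titrations in triplicate, data normalized to DMSO neutral control. Reaction: 0.2 nM LmPYK E451W mutant, 0.5 mM PEP, 0.1 mM ADP, 7 mM MgCl2, pH 7.2, one hour at room temperature; luminescent ATP detection.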
Pyruvate kinase (Leishmania mexicana), sequence (Q27686 2-499 E452W): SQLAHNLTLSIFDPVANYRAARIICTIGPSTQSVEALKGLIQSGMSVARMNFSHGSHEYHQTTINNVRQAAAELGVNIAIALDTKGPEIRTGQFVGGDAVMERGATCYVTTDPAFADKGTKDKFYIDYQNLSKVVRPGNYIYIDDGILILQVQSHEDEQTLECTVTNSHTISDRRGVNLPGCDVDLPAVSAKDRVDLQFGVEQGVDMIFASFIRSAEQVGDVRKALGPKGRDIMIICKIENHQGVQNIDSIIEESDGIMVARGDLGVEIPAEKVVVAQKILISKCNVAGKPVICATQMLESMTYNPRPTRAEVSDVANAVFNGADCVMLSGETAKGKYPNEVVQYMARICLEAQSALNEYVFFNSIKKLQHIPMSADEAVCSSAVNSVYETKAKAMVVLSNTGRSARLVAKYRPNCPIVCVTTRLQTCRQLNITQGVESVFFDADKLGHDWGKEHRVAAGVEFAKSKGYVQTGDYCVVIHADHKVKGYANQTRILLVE

Test [11] deals with Pyruvate kinase PKM (Homo sapiens) (UniProt P14618). As to the kind of experiment: qHTS Assay for Activators of Human Muscle Pyruvate Kinase (AID 954; active = well fitted curve in the direction sought with a large enough effect, not every such curve was filed as active;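 also: 0% = uninhibited enzyme and -100% = no enzyme or full thiadiazolimine inhibition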). The method in brief:
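ATP production by PKM2 detected via luciferase luminescence after 1 h room-temperature reaction (0.1 nM enzyme, PEP at Km 0.5 mM, ADP 0.1 mM, pH 7.2 imidazole buffer). Inhibition scaled to no-enzyme control; activation referenced to 0.3 nM enzyme wells.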

The target in test [12] is Alpha-galactosidase A (Homo sapiens) (UniProt P06280). Nature of the test: Counterscreen for Glucocerebrosidase Inhibitors: qHTS Assay for Human alpha-Galactosidase at pH 4.5 (AID 992). Also: 0% is about no effect. The method in brief: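 Fluorogenic 1536-well qHTS at pH 4.5 (citrate, Tween-20): 2 nM enzyme, 80 uM 4-MU-alpha-galactoside, 20 min room temperature, NaOH/glycine stop. Titration 0.7 nM to 77 uM, data normalized to no-enzyme and full-activity controls, Hill-fitted AC50.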
Alpha-galactosidase A (Homo sapiens), sequence (P06280 whole entry, looked up): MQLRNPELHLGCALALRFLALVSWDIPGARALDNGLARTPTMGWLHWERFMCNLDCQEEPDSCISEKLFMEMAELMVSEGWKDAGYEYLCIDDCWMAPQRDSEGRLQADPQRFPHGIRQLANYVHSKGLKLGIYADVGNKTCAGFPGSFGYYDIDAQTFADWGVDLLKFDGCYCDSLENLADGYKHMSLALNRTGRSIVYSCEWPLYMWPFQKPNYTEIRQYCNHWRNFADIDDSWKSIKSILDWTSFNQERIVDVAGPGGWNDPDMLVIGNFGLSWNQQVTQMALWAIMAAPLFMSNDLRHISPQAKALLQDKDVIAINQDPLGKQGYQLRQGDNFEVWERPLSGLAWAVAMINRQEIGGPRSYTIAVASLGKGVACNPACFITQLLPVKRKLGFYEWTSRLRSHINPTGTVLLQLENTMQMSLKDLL
(The purpose of a counterscreen is to sort out artefacts and off-target activity.)

The target of test [13] is alpha-glucosidase (Oryza sativa, rice) (UniProt Q653V4). As to the kind of experiment: Counterscreen for Glucocerebrosidase Inhibitors: qHTS Assay for Rice alpha-Glucosidase at pH 5.0 (AID 997).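 Also: 0% = full activity with enzyme and -100% = basal without enzyme.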 An outline of the steps:
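Endpoint fluorogenic assay at pH 5.0: compounds (0.7 nM to 77 uM) titrated against 4 nM rice enzyme and 400 uM 4-MU-alpha-glucoside for 20 min at room temperature; NaOH/glycine stop, read ex 365/em 440 nm, Hill-fitted AC50.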

The nature of test [14]: AP1 Signaling Pathway (AID 357; active = well fitted curve in either direction with a large enough effect, not every such curve was filed as active; also: % is scaled to controls: 0 for no effect and ±100 for the full control effect). The following applies: ME-180 (cervical carcinoma) AP-1-bla reporter, EGF-induced, beta-lactamase ratio, 5 h; at 17.2 µM (top of the series) unless noted. An outline of the steps: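 Read-out was the 460nm/530nm emission ratio (excitation 405nm) after CCF4 loading for 2.5 hours at room temperature. Cells carried an AP-1-driven beta-lactamase reporter, were stimulated with EC50 EGF plus compound for 5 hours, and AC50 values came from titrations.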

For test [15], the target named is Glucocorticoid receptor (Homo sapiens) (UniProt P04150). As to the kind of experiment: GR-GFP Redistribution (AID 450;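 active = compounds whose dose series gives a full or clear partial fitted curve of increased nuclear translocation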; also: potency is read from the fitted curve at half-maximal effect).
Glucocorticoid receptor (Homo sapiens), sequence (P04150 whole entry, looked up, the tested form may be a part): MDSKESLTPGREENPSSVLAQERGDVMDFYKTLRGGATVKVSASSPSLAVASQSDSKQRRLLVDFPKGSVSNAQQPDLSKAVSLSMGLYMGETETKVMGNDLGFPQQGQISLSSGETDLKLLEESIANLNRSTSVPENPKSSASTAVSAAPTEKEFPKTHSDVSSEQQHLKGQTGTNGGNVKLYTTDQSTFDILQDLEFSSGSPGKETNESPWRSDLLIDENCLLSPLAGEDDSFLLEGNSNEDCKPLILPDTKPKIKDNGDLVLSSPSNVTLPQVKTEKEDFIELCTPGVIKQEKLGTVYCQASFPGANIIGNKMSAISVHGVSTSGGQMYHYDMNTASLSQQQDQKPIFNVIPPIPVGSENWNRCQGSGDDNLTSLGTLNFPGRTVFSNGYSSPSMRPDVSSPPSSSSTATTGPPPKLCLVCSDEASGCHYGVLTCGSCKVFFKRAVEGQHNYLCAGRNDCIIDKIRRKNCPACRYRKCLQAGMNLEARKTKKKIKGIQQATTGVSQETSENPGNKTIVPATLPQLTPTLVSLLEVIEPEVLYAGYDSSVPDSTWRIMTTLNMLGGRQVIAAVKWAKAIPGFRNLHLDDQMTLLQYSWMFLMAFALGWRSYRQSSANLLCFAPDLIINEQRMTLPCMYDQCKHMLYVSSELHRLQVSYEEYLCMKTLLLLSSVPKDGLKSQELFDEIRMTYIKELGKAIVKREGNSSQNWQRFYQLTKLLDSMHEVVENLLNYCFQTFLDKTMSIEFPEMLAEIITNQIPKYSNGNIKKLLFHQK
The target is the same in test [16]. Nature of the test: GR-EFC Redistribution (AID 451; calls by dose curve; also: potency is read from the fitted curve at half-maximal effect). Particulars: CHO-K1 GR-EFC translocation, beta-gal luminescence, 2 h. An outline of the steps: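 Translocation of GR-ED fusion to nuclear EA restores b-gal, read by luminescence after 1 h room-temperature detection. Engineered CHO-K1 biosensor cells, 1,000/well, exposed 2 h at 37 C to titrations up to 46 uM final.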

For test [17], the target named is Cytochrome P450 2C19 (Homo sapiens) (UniProt P33261). As to the kind of experiment: qHTS Assay for Inhibitors and Substrates of Cytochrome P450 2C19 (AID 899). Also: potency is read from the fitted curve at half-maximal effect; nearly all actives have a fitted effect of over 60% in size. The method in brief: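 5nM enzyme + 10uM Luciferin-H EGE (=KM), 50mM KPO4; cpd pin-transferred, 10 min 37C; NADPH regen, 60 min 37C; stopped w/ luciferin detection reagent, 20 min; luminescence. Normalized to 57uM ketoconazole (AC100).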

The nature of test [18]: qHTS Assay for Identification of Small Molecule Agonists for Thrombopoietin (TPO) Signaling Pathway (AID 917). Also: % is scaled to controls: 0 for no effect and ±100 for the full control effect. An outline of the steps:
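First, Ba/F3 cells with human TPO receptor were held overnight without IL-3. Next, compounds and TPO (26 pM final) were added. After 24 hrs at 37 C, luciferase detection reagent was added and luminescence measured following 10 min at room temperature.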

Test [19] has as its target Muscarinic acetylcholine receptor M1 (Rattus norvegicus) (UniProt P08482). As to the kind of experiment: qHTS Assay for Antagonists of Acetylcholine Muscarinic M1 Receptor: Kinetic Measurement of Intracellular Calcium Response (AID 943).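 Also: Fluo-4 calcium signal as peak divided by basal fluorescence over 4 min; nearly all actives have a fitted effect of over 75% in size.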 The method in brief: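 Antagonism is measured as inhibition of the carbachol-evoked calcium rise in CHO cells transfected with rat M1. Cells are dye-loaded, exposed to compound for 10 min, then stimulated with 100 nM carbachol (EC80).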

Cytochrome P450 1A2 (Homo sapiens), sequence (P05177 whole entry, looked up): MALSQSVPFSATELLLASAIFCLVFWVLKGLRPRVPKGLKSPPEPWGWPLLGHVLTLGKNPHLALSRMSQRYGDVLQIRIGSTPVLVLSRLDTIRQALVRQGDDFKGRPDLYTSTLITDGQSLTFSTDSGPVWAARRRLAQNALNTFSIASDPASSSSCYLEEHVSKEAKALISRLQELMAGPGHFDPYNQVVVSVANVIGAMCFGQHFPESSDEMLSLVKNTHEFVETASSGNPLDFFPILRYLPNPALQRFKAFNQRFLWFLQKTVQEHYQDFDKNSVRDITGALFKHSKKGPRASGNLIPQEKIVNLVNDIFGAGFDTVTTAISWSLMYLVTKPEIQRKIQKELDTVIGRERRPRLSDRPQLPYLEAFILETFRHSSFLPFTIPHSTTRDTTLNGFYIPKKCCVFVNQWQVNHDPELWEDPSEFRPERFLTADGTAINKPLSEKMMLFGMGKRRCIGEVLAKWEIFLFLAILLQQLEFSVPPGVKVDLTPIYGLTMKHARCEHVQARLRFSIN
3',5'-cyclic-AMP phosphodiesterase 4B (Homo sapiens), sequence (Q07343 whole entry, looked up): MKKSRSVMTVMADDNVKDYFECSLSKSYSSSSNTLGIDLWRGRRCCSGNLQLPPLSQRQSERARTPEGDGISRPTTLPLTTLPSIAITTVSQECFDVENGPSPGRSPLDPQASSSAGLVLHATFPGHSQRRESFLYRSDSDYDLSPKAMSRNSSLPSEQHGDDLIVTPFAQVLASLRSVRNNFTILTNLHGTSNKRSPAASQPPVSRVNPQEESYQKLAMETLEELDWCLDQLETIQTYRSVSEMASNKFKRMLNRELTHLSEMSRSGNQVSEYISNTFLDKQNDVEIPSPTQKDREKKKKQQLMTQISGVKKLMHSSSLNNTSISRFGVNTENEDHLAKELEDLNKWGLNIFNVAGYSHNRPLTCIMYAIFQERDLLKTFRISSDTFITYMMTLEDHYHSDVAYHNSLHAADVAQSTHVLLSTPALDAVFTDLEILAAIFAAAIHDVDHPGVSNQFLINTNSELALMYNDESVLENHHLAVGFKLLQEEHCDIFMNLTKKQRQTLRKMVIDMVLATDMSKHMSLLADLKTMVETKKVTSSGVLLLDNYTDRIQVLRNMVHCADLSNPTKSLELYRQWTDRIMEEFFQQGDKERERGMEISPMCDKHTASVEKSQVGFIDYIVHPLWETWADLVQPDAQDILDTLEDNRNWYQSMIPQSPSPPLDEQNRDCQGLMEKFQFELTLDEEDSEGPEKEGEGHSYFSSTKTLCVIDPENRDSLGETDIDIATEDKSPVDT
Pyruvate kinase PKM (Homo sapiens), sequence (P14618 whole entry, looked up): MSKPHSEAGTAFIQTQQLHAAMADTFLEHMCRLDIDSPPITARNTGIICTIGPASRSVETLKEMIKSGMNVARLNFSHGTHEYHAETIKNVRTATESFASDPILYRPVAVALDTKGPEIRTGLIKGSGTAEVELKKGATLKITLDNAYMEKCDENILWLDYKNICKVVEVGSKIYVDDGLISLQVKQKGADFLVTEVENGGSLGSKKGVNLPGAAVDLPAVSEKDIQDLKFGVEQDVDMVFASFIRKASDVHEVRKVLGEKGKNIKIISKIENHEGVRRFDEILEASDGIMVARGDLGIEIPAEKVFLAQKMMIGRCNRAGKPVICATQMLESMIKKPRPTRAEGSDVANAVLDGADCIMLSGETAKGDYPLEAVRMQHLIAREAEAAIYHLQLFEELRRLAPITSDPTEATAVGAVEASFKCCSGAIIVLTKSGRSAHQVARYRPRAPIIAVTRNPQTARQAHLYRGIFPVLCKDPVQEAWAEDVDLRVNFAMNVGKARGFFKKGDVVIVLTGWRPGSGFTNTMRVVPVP
Muscarinic acetylcholine receptor M1 (Rattus norvegicus), sequence (P08482 whole entry, looked up): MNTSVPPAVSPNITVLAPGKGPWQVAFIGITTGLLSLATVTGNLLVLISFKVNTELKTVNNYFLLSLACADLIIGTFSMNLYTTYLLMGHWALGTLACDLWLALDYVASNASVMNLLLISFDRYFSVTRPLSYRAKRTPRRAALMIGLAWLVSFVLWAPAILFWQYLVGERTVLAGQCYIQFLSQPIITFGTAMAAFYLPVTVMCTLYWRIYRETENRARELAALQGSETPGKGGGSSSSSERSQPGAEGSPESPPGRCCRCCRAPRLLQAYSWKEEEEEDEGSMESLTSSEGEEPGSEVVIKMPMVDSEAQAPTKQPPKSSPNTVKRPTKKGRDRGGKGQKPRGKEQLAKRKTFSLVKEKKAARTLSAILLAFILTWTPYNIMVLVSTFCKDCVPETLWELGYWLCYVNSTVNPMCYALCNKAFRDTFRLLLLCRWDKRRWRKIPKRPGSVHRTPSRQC

On to `COc1cc([C@H]2c3cc4c(cc3[C@@H](O)[C@@H]3COC(=O)[C@H]23)OCO4)cc(OC)c1OC`, for which the Potency result in [1], in [4], in test [5], in [8], in [9] and in test [10] was “inactive” each time. For the same molecule, the activity change, negative = inhibition in test [2] is -22.1% [at 38 µM]. Moreover, the activity, negative = inhibition in test [3] (at 17.2 µM (top of the series)) is 16.9%; in test [3] (at 38 µM (top of the series)), -4.5%. For the same molecule, the call in test [6], in test [11], in [12] and in test [13] was inactive. Besides, the Potency in [7] is 6.31 µM (active).
For the molecule `CC(=O)N1CC2(CC2)CC1c1ccccc1` (configuration not stated), in [1], the Potency entry was “inactive”.
Turning to `CN1CCc2nc(SCC(=O)Nc3ccc(Cl)cc3)c(C#N)cc2C1`, the activity change, negative = inhibition in test [14] is 5.33%. In test [15], the Potency is over 20.6 µM.
The like results for `CCN1CCN(c2nc3c(C)cccn3c(=O)c2/C=C(\C#N)S(=O)(=O)c2ccc(C)cc2)CC1` were, in that order, 6.19% and over 20.6 µM.
As for `CCCCC[C@H](O)c1cccc(OCc2ccc3ccccc3n2)c1`, the Potency was 0.794 µM (active) in [1], over 46 µM in [15], over 46 µM in test [16] and 6.31 µM (active) in test [17]. Also, in [3] (at 17.2 µM (top of the series) unless noted), the activity, negative = inhibition was -0.505% [at 38 µM]. Moreover, the Potency result in [4], in test [8], in test [18], in test [19] and in [10] was “inactive” in each case. The result in [11], in [12] and in test [13] was inactive.
